PubChem BioAssay

Test: reversal of MRP1-mediated doxorubicin resistance, pilot screen, H69AR cells, doxorubicin co-treatment (AID 601)
Conditions: H69AR cells + 2 uM doxorubicin, CellTiter-Glo, 72 h; measured here: viability with 2 uM doxorubicin; at 10 µM; stronger effect = lower value

SMILES	viability [%]
CC(C)=CC/C=C1\CCC(C(=O)O)C(C(=O)O)C1 (stereo unspecified)	83.2
CCOC(=O)C1=C(C)NC(SC(C)=O)=NC1c1ccc(OC(C)=O)c(OC)c1 (stereo unspecified)	94.5
O=C(Nc1cccc(F)c1)c1cccc(S(=O)(=O)N2CCOCC2)c1	91
CCCn1c(SCC(=O)N2CCCc3ccccc32)nnc1-c1ccccn1	93.2
Cc1ccccc1N(C)S(=O)(=O)c1ccc2[nH]cc(C(=O)NCC3CCCO3)c(=O)c2c1 (stereo unspecified)	87.5
Cc1cccc(C(OC(=O)c2ccco2)C(=O)NCc2ccccc2)n1 (stereo unspecified)	88.3
Nn1c(SCC(=O)Nc2ccc(F)cc2)nnc1-c1cccnc1	95.5
CCOC(=O)c1c(NC(=O)c2nn(CC)cc2Br)c(C#N)cn1-c1ccccc1	72.2
CCCCOC(=O)CN1C(=O)c2ccc(C(=O)OCCCC)cc2C1=O	95.3
O=C(COc1ccc(Cl)cc1)Nc1nc(-c2cccs2)cs1	84.6
O=C(CSc1ncn[nH]1)c1ccco1	98.5
CC(=O)Nc1c(O)nc(SCC(=O)Nc2nnc(CC(C)C)s2)[nH]c1=O	102
COC(=O)C(C)NC(=O)C12CC3CC(CC(C3)C1)C2 (stereo unspecified)	94.8
CCOc1cc(C2C(C#N)=C(N)OC(C)=C2C(C)=O)cc(Br)c1O (stereo unspecified)	84.2
COC(=O)c1cc(Br)c(=O)n(Cc2cccnc2)c1	80.3
COc1cc(NS(=O)(=O)c2ccc(Br)s2)cc(OC)c1	94.3
Cc1ccccc1N(CC(=O)NCC1CCCO1)C(=O)C1(C)CC(=O)N=C2C=CC=CN21 (stereo unspecified)	100
CSc1ccc(S(=O)(=O)Nc2cccc(F)c2)cc1	97.6
CCC(C)(C)n1nnnc1C(c1ccncc1)N1CCN(c2cccc(OC)c2)CC1 (stereo unspecified)	85.8
CCn1c(=O)c(C(=O)Nc2cccnc2)c(O)c2ccccc21	91.9
CCOCCCNC(=O)CCNS(=O)(=O)c1ccc(C)cc1	96.7

Same assay, conditions: H69AR cells, CellTiter-Glo, 72 h; compound alone cytotoxicity; at 10 µM

SMILES	viability [%]
CCOc1ccc(OCc2ccc(C(=O)Nc3cccc(C)n3)o2)cc1	93.4
CCOC(=O)N1CCC(NC(=O)CSCc2nc(-c3cccc(OC)c3)oc2C)CC1	106
Cn1c(=O)cc(OCC(=O)N2CCN(c3cccc(C(F)(F)F)c3)CC2)c2ccccc21	75.3
CCCCOc1ccc(CSc2n[nH]c(C)n2)cc1	100
CS(=O)(=O)N(CC(=O)NCc1ccccn1)c1ccc2c(c1)OCCO2	97.8
CCOC(=O)CSc1nnc([C@H](C)NC(=O)OC(C)(C)C)o1	106
CCSc1nnc2c(n1)OC=Nc1ccc(Br)cc1-2	99.7
COc1ccccc1Nc1nc2ccccc2[nH]1	72.8
Cc1oc(-c2ccccc2Cl)nc1CSCC(=O)N1CCCC1	99.5
CNC(=O)Nc1cccc(C(F)(F)F)c1	93.6
CCOC(=O)N1CCN(c2c(NCCN(C)Cc3ccccc3)c(=O)c2=O)CC1	99
CCOc1ncccc1C(=O)OCC(=O)N1CC(=O)Nc2ccccc21	99.7
Cn1c(=O)c2c(-c3ccccc3)n(CCCN3CCOCC3)cc2n(C)c1=O	82.2
COc1cccc(NC(=O)N2CCN(c3cccc(C)c3C)CC2)c1	82.8
CCCCC(=O)NCCNc1nc2c(c(=O)n(C)c(=O)n2C)n1Cc1ccccc1	94.6
COc1ccc(S(=O)(=O)Nc2ccc(S(=O)(=O)N3CCCCC3)cc2)cc1OC	91.3
COc1ccc(CN2CC(C(=O)NCc3ccccn3)CC2=O)cc1 (stereo unspecified)	105
CC(C)(C)NC(=O)Cn1nnc(-c2cccs2)n1	92.2
COCCn1nnnc1CN(Cc1cccnc1)Cc1cc2cc(OC)ccc2[nH]c1=O	88.3
CC(C)=CC/C=C1\CCC(C(=O)O)C(C(=O)O)C1 (stereo unspecified)	104

SMILES	viability [%]
CCOC(=O)C1=C(C)NC(SC(C)=O)=NC1c1ccc(OC(C)=O)c(OC)c1 (stereo unspecified)	85.3
O=C(Nc1cccc(F)c1)c1cccc(S(=O)(=O)N2CCOCC2)c1	91.6
CCCn1c(SCC(=O)N2CCCc3ccccc32)nnc1-c1ccccn1	95.1
Cc1ccccc1N(C)S(=O)(=O)c1ccc2[nH]cc(C(=O)NCC3CCCO3)c(=O)c2c1 (stereo unspecified)	91.7
Cc1cccc(C(OC(=O)c2ccco2)C(=O)NCc2ccccc2)n1 (stereo unspecified)	96.1
Nn1c(SCC(=O)Nc2ccc(F)cc2)nnc1-c1cccnc1	103
CCOC(=O)c1c(NC(=O)c2nn(CC)cc2Br)c(C#N)cn1-c1ccccc1	74.8
CCCCOC(=O)CN1C(=O)c2ccc(C(=O)OCCCC)cc2C1=O	106
O=C(COc1ccc(Cl)cc1)Nc1nc(-c2cccs2)cs1	77.5
O=C(CSc1ncn[nH]1)c1ccco1	94.7
CC(=O)Nc1c(O)nc(SCC(=O)Nc2nnc(CC(C)C)s2)[nH]c1=O	93.6
COC(=O)C(C)NC(=O)C12CC3CC(CC(C3)C1)C2 (stereo unspecified)	99.7
CCOc1cc(C2C(C#N)=C(N)OC(C)=C2C(C)=O)cc(Br)c1O (stereo unspecified)	90.3
COC(=O)c1cc(Br)c(=O)n(Cc2cccnc2)c1	97.3
COc1cc(NS(=O)(=O)c2ccc(Br)s2)cc(OC)c1	99.9
Cc1ccccc1N(CC(=O)NCC1CCCO1)C(=O)C1(C)CC(=O)N=C2C=CC=CN21 (stereo unspecified)	98.7
CSc1ccc(S(=O)(=O)Nc2cccc(F)c2)cc1	97.3
CCC(C)(C)n1nnnc1C(c1ccncc1)N1CCN(c2cccc(OC)c2)CC1 (stereo unspecified)	85.3
CCn1c(=O)c(C(=O)Nc2cccnc2)c(O)c2ccccc21	67.7
CCOCCCNC(=O)CCNS(=O)(=O)c1ccc(C)cc1	105
